# AmpC detergent: AmpC beta-lactamase inhibition with detergent present | AmpC hydrolysis of nitrocefin, absorbance 480 nm, 0.01% Triton | Potency, µM (highest dose often 114 µM), without a hit: at the top dose activity change, negative = inhibition, hits mostly inhibitors | hit rate 0.041% among 370,000 | AID 485294;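 also: 0% = no-compound wells and -100% = no-enzyme wells; nearly all actives have a fitted effect of over 25% in size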
#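 AmpC (5.3 nM in the dispensed reagent) in 20 mM phosphate pH 7.0 with 0.01% (detergent screen) or 0.0001% Triton X-100 was preincubated with compounds for 15 min at room temperature. Nitrocefin was then added from an 800 uM solution, and hydrolysis was followed at 480 nm.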
# Giardia FBPA inh-1: Giardia lamblia aldolase inhibition; hit rate 0.71% among 290,000; Potency, µM (highest dose often 59.6 µM), for inactives: top-dose activity, negative = inhibition, hits mostly inhibitors; A8B2U2; purified Giardia FBPA; AID 2451; also: % is scaled to controls: 0 for no effect and ±100 for the full control effect; nearly all actives have a fitted effect of over 55% in size
#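 Giardia FBPA (40 nM reagent) was preincubated 10 min at RT with compound (up to 57.5 uM final), then substrate plus GAPDH/TPI/NAD/arsenate coupling system with diaphorase/resazurin was added; resorufin fluorescence (525/598 nm) was read after 20 min.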
# SARS PLP yeast: inhibitors of SARS-CoV papain-like protease in yeast; S. cerevisiae expressing SARS-CoV PLpro, growth rescue; Potency, µM (series often up to 32.9 µM), for the others: at the highest dose activity, positive = growth rescue, hits mostly activators; hit rate 0.19% among 330,000; AID 485353; calls by dose curve; also: 0% is about no effect; nearly all actives have a fitted effect of over 55% in size
# AmpC inh no detg: AmpC beta-lactamase inhibition without detergent; P00811; AmpC nitrocefin hydrolysis, absorbance 480 nm, 0.0001% Triton; Potency, µM (highest dose often 57.1 µM), without a hit: top-dose activity change, negative = inhibition, actives largely listed as inhibitors; hit rate 0.52% among 330,000; AID 485341;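 also: plate controls were no compound for no effect and no enzyme for full effect; nearly all actives have a fitted effect of over 20% in size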
#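 20 mM phosphate pH 7.0 + 0.01% (detergent screen) or 0.0001% Triton X-100; 5.3 nM AmpC reagent; cpd preinc 15 min RT; nitrocefin (800 uM stock) to start; A480 q20 s × 4 min; Activity was normalised to no-enzyme and no-compound control wells.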
# NS1 inh: inhibitors of influenza NS1 protein function; hit rate 0.4% among 270,000; AID 2326; Potency, µM (top dose mostly 46.1 µM), without a hit: at the top dose activity, positive = more growth; calls by dose curve; also: actives are rising curves; nearly all actives have a fitted effect of over 50% in size
#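 Read-out: OD600 growth recovery of NS1-expressing budding yeast. Cells grown overnight at 30C in -URA glucose medium, washed, resuspended and diluted 1:100 in 2% galactose assay medium, pH 6.0. Same strain lacking NS1 served as positive control.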
# Giardia growth: inhibitors of Giardia lamblia growth. shares compounds with Giardia FBPA inh-1. Giardia lamblia trophozoite growth inhibition. Potency, µM (highest dose often 57.5 µM), for the others: at the highest dose activity change, negative = inhibition, actives largely listed as inhibitors. hit rate 5% among 1,500;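 also: trophozoites exposed to compound for 48 h at 37 °C; % is scaled to controls: 0 for no effect and ±100 for the full control effect; nearly all actives have a fitted effect of over 70% in size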
# Mammalian tox: counter-screen for Giardia aldolase inhibitors: mammalian cell toxicity; Potency, µM (series often up to 57.5 µM), for inactives: at the top dose viability change, negative = toxicity, most hits filed as inhibitors; hit rate 4% among 1,500; mammalian cell viability counter-screen, qHTS; AID 2786; shares compounds with Giardia FBPA inh-1;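 also: Chinese hamster ovary cells used as mammalian cytotoxicity surrogate; viability measured as cellular ATP by luminescence; compound exposure lasted 48 h before reading; % is scaled to controls: 0 for no effect and ±100 for the full control effect; nearly all actives have a fitted effect of over 60% in size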
# Giardia FBPA inh-2: confirmation of Giardia fructose-bisphosphate aldolase inhibitors | hit rate 5% among 1,500 | AID 2787 | Potency, µM (series often up to 57.5 µM), without a hit: at the top dose activity change, negative = inhibition, actives largely listed as inhibitors | purified Giardia aldolase enzyme activity, qHTS | shares compounds with Giardia FBPA inh-1; also: % is scaled to controls: 0 for no effect and ±100 for the full control effect; nearly all actives have a fitted effect of over 45% in size
# Rabbit FBPA inh: blocks rabbit muscle aldolase in Giardia aldolase selectivity test. shares compounds with Giardia FBPA inh-1. Rabbit muscle FBPA enzyme inhibition, selectivity counter-screen. Potency, µM (titrated, usually from 57.5 µM), for inactives: at the highest dose activity, negative = inhibition, usual class: inhibitors. hit rate 4% among 1,500. AID 2794; also: % is scaled to controls: 0 for no effect and ±100 for the full control effect; nearly all actives have a fitted effect of over 60% in size
# Target sequence (P00883 whole entry, looked up): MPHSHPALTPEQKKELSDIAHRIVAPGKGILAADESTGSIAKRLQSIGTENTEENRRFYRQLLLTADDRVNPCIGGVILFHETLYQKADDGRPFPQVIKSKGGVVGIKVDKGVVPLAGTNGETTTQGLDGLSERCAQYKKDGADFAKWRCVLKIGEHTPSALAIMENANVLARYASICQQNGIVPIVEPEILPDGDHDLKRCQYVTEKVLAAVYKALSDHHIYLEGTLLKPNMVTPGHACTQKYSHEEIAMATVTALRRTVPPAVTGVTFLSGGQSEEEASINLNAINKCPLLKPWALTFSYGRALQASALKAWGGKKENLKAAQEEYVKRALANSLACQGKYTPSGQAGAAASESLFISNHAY
# GAPDH counter: GAPDH inhibition flagged for Giardia aldolase hits | shares compounds with Giardia FBPA inh-1 | AID 2795 | hit rate 6% among 1,500 | GAPDH coupling enzyme counterscreen, biochemical, qHTS | Potency, µM (series often up to 57.5 µM), for inactives: at the highest dose activity change, negative = inhibition, most hits filed as inhibitors; also: % is scaled to controls: 0 for no effect and ±100 for the full control effect; nearly all actives have a fitted effect of over 55% in size
# Starred values were filed as active, the others as inactive; ? = inconclusive; . = no result given; [ ] = dose if it differs, or a comment. Shown are actives, neighbours in structure and some others; about 1.4% of the full set was active somewhere. Unless noted, calls follow the shape of the dose curve; as a rule, active = well fitted curve in the direction sought with a large enough effect; inconclusive = small, poorly fitted or top-dose-only effect, or another doubt; inactive = no such curve, though single readings can be large; an effect the other way counts as inactive or inconclusive. Potency is read from the fitted curve at half-maximal effect.
SMILES,AmpC detergent,Giardia FBPA inh-1,SARS PLP yeast,AmpC inh no detg,NS1 inh,Giardia growth,Mammalian tox,Giardia FBPA inh-2,Rabbit FBPA inh,GAPDH counter
O=[N+]([O-])c1ccccc1CN1CCN(Cc2c[nH]c3ccccc23)CC1,2.3%,19.9µM*,2.8%,-11.3%,.,5.0%[10.4 µM],-23.1%,0.8%,3.4%,5.5%
COC(=O)c1ccccc1-c1ccc(C(c2c(C)[nH][nH]c2=O)c2c(C)[nH][nH]c2=O)o1,-1.0%,4.5%,-1.4%,66.7%,2.2%,.,.,.,.,.
CC1CCCCN1S(=O)(=O)c1ccc(C(=O)Nc2nnc(-c3ccccn3)o2)cc1 (stereo not given),4.2%,17.7µM*,-3.2%,-22.3%,.,24.3%,9.9%,22.7%,22.3%,-0.3%
COc1ccc(CN2CCN(Cc3c[nH]c4ccccc34)CC2)cc1,-1.4%,?,1.6%,-35.7%,4.6%,-8.7%[38.3 µM],2.2%,-3.8%,-4.6%,-12.1%
COc1ccc(Br)cc1CN1CCN(Cc2c[nH]c3ccccc23)CC1,0.5%,14.1µM*,-1.9%,27.2%,-2.9%,15.8µM*,-16.0%,2.3%,9.2%,5.0%
Cc1ccc2nc(/C=C/c3cccc(F)c3)ccc2c1,?,-8.4%,1.6%,-27.8%,-5.6%,.,.,.,.,.
Cc1nc(C(F)(F)F)c(C(=O)N/N=C(\N)c2ccccn2)s1,-1.3%,4.46µM*,-1.9%,-16.6%,.,31.6µM*,39.8µM*,?,-21.0%,-25.7%
CCN1C(=NCC(C)C)N[C@@H](c2cccc(C(F)(F)F)c2)C(C(=O)OC)=C1C,?,22.6%,-1.1%,8.3%,1.3%,.,.,.,.,.
N#Cc1cc2cc3c(cc2nc1N1CCCCC1)OCCO3,-4.9%,6.29µM*,1.6%,-11.8%,4.0%,56.2µM*,-26.3%,-9.3%,-0.6%,-1.9%
CC1=NN(c2ccccc2)C(=O)C1C(=O)c1ccccc1 (stereo not given),?,6.0%,?,-18.5%,5.0%,.,.,.,.,.
Cc1cccc(C)c1OCCCn1ccnc1,-15.1%,22.4µM*,0.4%,-7.5%,?,8.7%,33.3%,6.6%,2.9%,16.6%
Nc1nnnn1CC(=O)N/N=C/c1ccccn1,6.1%,17.7µM*,0.6%,-6.0%,3.4%,-14.9%,0.0%,2.0%,1.8%,-0.9%
CCc1ccc(Cc2cnc(NC(=O)C3=NCCN3)s2)cc1,-4.4%,14.1µM*,0.4%,-7.5%,.,?,-2.9%,9.9%,12.6%,2.1%
CC(NC(=O)NNC(N)=S)(C(F)(F)F)C(F)(F)F,4.0%,17.7µM*,21.1%,-7.6%,-2.1%,31.3%,9.5%,6.5%,6.5%,7.6%
CC(=O)c1ccc(N=Nc2c(C)[nH]n(-c3ccccc3)c2=O)cc1,?,7.08µM*,4.3%,-2.4%,0.0%,?,-2.1%,5.2%,3.7%,4.8%
O=C(N/N=C/c1ccccc1C(=O)O)C(=O)N1CCCCC1,-2.1%,1.0%,0.1%,-14.2%,0.3%,.,.,.,.,.
OCCN1CCN(C(=S)c2ccc(Cl)cc2)CC1,-10.9%,-16.5%,-0.6%,-18.1%,4.8%,.,.,.,.,.
O=[N+]([O-])c1cc(CN2CCN(c3cccc(C(F)(F)F)c3)CC2)c2cccnc2c1O,-3.8%,15.8µM*,-21.4%,?,.,-16.7%,-28.0%,-9.6%,-19.1%,-21.5%
O=C(c1noc2c1CCCCC2)N1CCN(c2cccc(Cl)c2)CC1,19.3%,.,.,.,.,.,.,.,.,.
O=S(=O)(Cc1cc(Sc2ccc(Cl)cc2)nc(-c2ccccc2)n1)c1ccccc1,0.8%,-4.6%,10.0%,-14.6%,-2.0%,.,.,.,.,.

# Source: PubChem (National Center for Advancing Translational Sciences (NCATS))
